From PubChem BioAssay (EPA / NIEHS)
“And” between values parts separate entries of the source, which are not always exact repeats. Identical values can stand only once. More than one record can exist for a structure, and the calls need not agree. The source made the active and inactive calls. The calls were made as follows: active = hit-call score of the fitted dose curve at least 0.9, where 1 is the maximum; inactive = score below 0.9.

Legend:
[1] = read-out: Plasminogen activator inhibitor-1 (PAI1), SERPINE1 (gene 5054); test: BSK_MyoF_PAI1: BioMAP Diversity Plus: MyoF Assay for Plasminogen activator inhibitor-1 (PAI1) Biomarker Activity (AID 2284256); conditions: primary human lung fibroblasts
Outline: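 In this multiplexed primary-cell system, fibroblasts from human lung received compound for 24 h before ELISA detection of PAI-1; overt toxicity was checked by SRB (0.1%, TCA-fixed, 560 nm) in parallel wells.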

[2] = read-out: Interleukin-8 (IL8), CXCL8 (gene 3576); test: BSK_MyoF_IL8: BioMAP Diversity Plus: MyoF Assay for Interleukin-8 (IL8) Biomarker Activity (AID 2284261); conditions: primary human lung fibroblasts
Outline: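 DMSO-normalised, upward-fitted IL-8 ELISA signal; human lung fibroblasts, 24 h chemical treatment.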

Decorin, DCN (gene 1634) = test: BSK_MyoF_Decorin: BioMAP Diversity Plus: MyoF Assay for Decorin Biomarker Activity (AID 2284265); conditions: primary human lung fibroblasts
Outline: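 In this multiplexed fibroblast system, secreted or surface decorin is detected by ELISA one day after dosing, with increases scored against the DMSO vehicle.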

[3] = BSK_MyoF_SRB: Viability Assessment in the BioMAP Diversity Plus: MyoF Assay (AID 2284267); conditions: primary human lung fibroblasts;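 also: total protein by SRB absorbance in parallel cultures as cytotoxicity measure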
Outline: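 Lung fibroblast cultures, 24 h post-dose; fix 10% TCA, stain 0.1% SRB, read 560 nm. Signal = total protein as cytotoxicity measure; fitted relative to DMSO negative control.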

[4] = read-out: Matrix Metallopeptidase 1 (MMP1), MMP1 (gene 4312); test: BSK_MyoF_MMP1: BioMAP Diversity Plus: MyoF Assay for Matrix Metallopeptidase 1 (MMP1) Biomarker Activity (AID 2284268); conditions: primary human lung fibroblasts
Outline: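 Fibroblasts from human lung receive compound for 24 h before ELISA quantitation of MMP1. DMSO serves as baseline, and the endpoint is fitted for signal gain.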

[5] = read-out: TIMP metallopeptidase inhibitor 1 (TIMP1), TIMP1 (gene 7076); test: BSK_MyoF_TIMP1: BioMAP Diversity Plus: MyoF Assay for TIMP metallopeptidase inhibitor 1 (TIMP1) Biomarker Activity (AID 2284269); conditions: primary human lung fibroblasts
Outline: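 Primary human lung fibroblasts, MyoF multiplex system; chemical exposure 24 h; TIMP-1 by ELISA; positive fitting direction vs DMSO control.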

[6] = read-out: Interferon-inducible T-cell alpha chemoattractant (ITAC), CXCL11 (gene 6373); test: BSK_hDFCGF_ITAC: BioMAP Diversity Plus: hDFCGF Assay for Interferon-inducible T-cell alpha chemoattractant (ITAC) Biomarker Activity (AID 2284251); conditions: primary human foreskin fibroblasts
Outline: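 Measured by ELISA, the chemokine level serves as the endpoint in human skin fibroblast primary cultures 24 h after compound addition. Increases relative to DMSO-treated wells define activity.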

[7] = read-out: Plasminogen activator inhibitor-1 (PAI1), SERPINE1 (gene 5054); test: BSK_KF3CT_PAI1: BioMAP Diversity Plus: KF3CT Assay for Plasminogen activator inhibitor-1 (PAI1) Biomarker Activity (AID 2284252); conditions: primary human keratinocytes with fibroblasts
Outline: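 Keratinocyte + dermal fibroblast co-culture (human primary); 24 h post-dose; PAI-1 by ELISA; gain-of-signal fit vs DMSO control.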

[8] = read-out: Interleukin-8 (IL8), CXCL8 (gene 3576); test: BSK_KF3CT_IL8: BioMAP Diversity Plus: KF3CT Assay for Interleukin-8 (IL8) Biomarker Activity (AID 2284254); conditions: primary human keratinocytes with fibroblasts
Outline: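 Using parallel SRB-stained cultures to flag overt toxicity, the study quantified IL-8 by ELISA in human keratinocyte–foreskin fibroblast co-cultures 24 h after dosing, with DMSO as negative control and baseline.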

[9] = read-out: Monocyte Chemoattractant Protein-1 (MCP1), CCL2 (gene 6347); test: BSK_IMphg_MCP1: BioMAP Diversity Plus: IMphg Assay for Monocyte Chemoattractant Protein-1 (MCP1) Biomarker Activity (AID 2284253); conditions: primary human endothelial cells with macrophages
Outline: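 ELISA readout of MCP-1 at 24 hours in IMphg co-cultures of venular endothelial cells and macrophages, normalised to DMSO; parallel cultures stained with sulforhodamine B for overt cytotoxicity.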

[10] = read-out: Macrophage Inflammatory Protein-1 Alpha (MIP1a), CCL3 (gene 6348); test: BSK_IMphg_MIP1a: BioMAP Diversity Plus: IMphg Assay for Macrophage Inflammatory Protein-1 Alpha (MIP1a) Biomarker Activity (AID 2284255); conditions: primary human endothelial cells with macrophages
Outline: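 MIP-1a protein levels were quantified by ELISA after 24 h treatment of human endothelial cell–macrophage co-cultures, compared with DMSO. Parallel cultures were fixed with TCA and stained with 0.1% SRB to gauge overt cytotoxicity.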

CD69, CD69 (gene 969) = test: BSK_IMphg_CD69: BioMAP Diversity Plus: IMphg Assay for CD69 Biomarker Activity (AID 2284257); conditions: primary human endothelial cells with macrophages
Outline: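 Readout is ELISA for CD69 in primary human venular endothelial cell/macrophage co-culture, taken at 24 h post-dosing. SRB staining of parallel cultures gauged overt cytotoxicity; signal increase versus DMSO defined activity.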

[11] = read-out: Eotaxin 3, CCL26 (gene 10344); test: BSK_BF4T_Eotaxin3: BioMAP Diversity Plus: BF4T Assay for Eotaxin 3 Biomarker Activity (AID 2284258); conditions: primary human bronchial epithelial cells with fibroblasts
Outline: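 ELISA measurement of Eotaxin-3 after 24 h chemical exposure in a bronchial epithelial/dermal fibroblast co-culture, with DMSO as baseline. Parallel SRB staining (0.1% SRB after 10% TCA fixation, 560 nm) flagged overt cytotoxicity.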

[12] = read-out: Monocyte Chemoattractant Protein-1 (MCP1), CCL2 (gene 6347); test: BSK_BF4T_MCP1: BioMAP Diversity Plus: BF4T Assay for Monocyte Chemoattractant Protein-1 (MCP1) Biomarker Activity (AID 2284259); conditions: primary human bronchial epithelial cells with fibroblasts
Outline: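 MCP-1 ELISA readout taken 24 h after dosing in the BF4T system (bronchial epithelial cells plus dermal fibroblasts). Parallel SRB total-protein staining flagged cytotoxicity; DMSO served as baseline, positive fitting direction.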

[13] = read-out: Intercellular Adhesion Molecule 1 (ICAM1), ICAM1 (gene 3383); test: BSK_BF4T_ICAM1: BioMAP Diversity Plus: BF4T Assay for Intercellular Adhesion Molecule 1 (ICAM1) Biomarker Activity (AID 2284260); conditions: primary human bronchial epithelial cells with fibroblasts
Outline: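 ICAM-1 levels measured by ELISA after 24 h chemical treatment of bronchial epithelial cell/dermal fibroblast co-cultures, read against DMSO baseline. Overt cytotoxicity checked in parallel cultures by sulforhodamine B staining.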

CD90, THY1 (gene 7070) = test: BSK_BF4T_CD90: BioMAP Diversity Plus: BF4T Assay for CD90 Biomarker Activity (AID 2284262); conditions: primary human bronchial epithelial cells with fibroblasts
Outline: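 CD90 levels by ELISA after 24 h treatment of human bronchial epithelial cell/dermal fibroblast cultures, analysed versus DMSO. Overt cytotoxicity checked in parallel cultures by sulforhodamine B staining.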

[14] = read-out: Interleukin-8 (IL8), CXCL8 (gene 3576); test: BSK_BF4T_IL8: BioMAP Diversity Plus: BF4T Assay for Interleukin-8 (IL8) Biomarker Activity (AID 2284263); conditions: primary human bronchial epithelial cells with fibroblasts
Outline: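 Human bronchial epithelial cells with dermal fibroblasts co-culture; IL-8 measured by ELISA 24 hours after dosing, fitted vs DMSO. Cytotoxicity tracked in parallel cultures by SRB total-protein staining.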

[15] = read-out: Interleukin-1 alpha (IL1a), IL1A (gene 3552); test: BSK_BF4T_IL1a: BioMAP Diversity Plus: BF4T Assay for Interleukin-1 alpha (IL1a) Biomarker Activity (AID 2284264); conditions: primary human bronchial epithelial cells with fibroblasts
Outline: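 ELISA read-out of IL-1α from bronchial epithelial cell/dermal fibroblast co-cultures 24 h after compound addition. Increases scored against DMSO negative control. Cytotoxicity monitored by sulforhodamine B staining of parallel cultures.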

KRT18 (gene 3875) = test: BSK_BF4T_Keratin818: BioMAP Diversity Plus: BF4T Assay for Keratin 818 Biomarker Activity (AID 2284266); conditions: primary human bronchial epithelial cells with fibroblasts
Outline: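 Keratin 8/18 levels quantified by ELISA after 24 h chemical treatment of bronchial epithelial cell/dermal fibroblast co-cultures, fitted in positive direction relative to DMSO. Parallel SRB staining tracks overt cytotoxicity.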

[16] = read-out: Matrix Metallopeptidase 1 (MMP1), MMP1 (gene 4312); test: BSK_BF4T_MMP1: BioMAP Diversity Plus: BF4T Assay for Matrix Metallopeptidase 1 (MMP1) Biomarker Activity (AID 2284270); conditions: primary human bronchial epithelial cells with fibroblasts
Outline: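 MMP-1 quantified by ELISA in primary human bronchial epithelial/dermal fibroblast co-cultures, 24 hours post-dosing, with DMSO as baseline; parallel sulforhodamine B staining (560 nm) tracks overt cytotoxicity.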

Measured: AC50

CC(=O)OCC=C(C)CCC=C(C)CCC=C(C)C
inactive: [1] | [2] | Decorin, DCN (gene 1634) | [3] | [4] | [5]

c1ccc(OCCOc2ccccc2)cc1
inactive: [6] | [7] | [8]

OCCN1CCOCC1
inactive: [1] | [2] | Decorin, DCN (gene 1634) | [3] | [4] | [5]

C=C(F)C(=O)OC(C(F)(F)F)C(F)(F)F
active: [12] 47.3 µM
inactive: [6] | [7] | [9] | [8] | [10] | [1] | CD69, CD69 (gene 969) | [11] | [12] | [13] | [2] | CD90, THY1 (gene 7070) | [14] | [15] | Decorin, DCN (gene 1634) | KRT18 (gene 3875) | [3] | [4] | [5] | [16]

C=CC(=O)OCC(CO)(COC(=O)C=C)COC(=O)C=C
active: [1] 2.88 µM | [2] 4.24 µM | Decorin, DCN (gene 1634) 3.97 µM | [3] 0.642 µM | [5] 2.05 µM
inactive: [4]

CCn1cc(C(=O)O)c(=O)c2ccc(C)nc21
inactive: [6] | [7] | [8]

c1ccc2c(c1)-c1ccc3ccc4cccc5cc-2c1c3c45
inactive: [2] | Decorin, DCN (gene 1634) | [3] | [5]
active: [1] 1.24 µM | [4] 1.33 µM

C=C1CC/C=C(\C)CC[C@@H]2[C@@H]1CC2(C)C
inactive: [2]
active: [1] 20 µM | Decorin, DCN (gene 1634) 31 µM | [3] 28.8 µM | [4] 9.66 µM | [5] 34.6 µM

COc1ccccc1NC(=O)CC(C)=O
inactive: [1] | [2] | Decorin, DCN (gene 1634) | [3] | [4] | [5]

CCCCCCCCCC(=O)OCC
inactive: [1] | [2] | Decorin, DCN (gene 1634) | [3] | [4] | [5]

CCCCCCCC1CCCC1=O (stereo unspecified)
inactive: [1] | [2] | Decorin, DCN (gene 1634) | [5]
active: [3] 32.4 µM | [4] 32.4 µM

O=S1(=O)CC(Cl)(Cl)C(Cl)(Cl)C1
inactive: [2] | Decorin, DCN (gene 1634)
active: [1] 2.62 µM | [3] 2.14 µM | [4] 3.45 µM | [5] 3.94 µM

c1ccc(Sc2ccccc2)cc1
inactive: [1]
active: [2] 30.6 µM | Decorin, DCN (gene 1634) 36.5 µM | [3] 34.8 µM | [4] 30.8 µM | [5] 32.3 µM

O=C(O)C(F)(F)C(F)(F)C(F)(F)C(F)(F)C(F)(F)C(F)(F)C(F)(F)C(F)F
active: [6] 12.9 µM | CD69, CD69 (gene 969) 0.257 µM | [11] 4.86 µM and 2.55 µM | [12] 2.81 µM and 1.53 µM | [13] 2.59 µM and 3.49 µM | Decorin, DCN (gene 1634) 22.5 µM | [16] 51.9 µM
inactive: [6] | [7] | [9] | [8] | [10] | [1] | CD69, CD69 (gene 969) | [2] | CD90, THY1 (gene 7070) | [14] | [15] | Decorin, DCN (gene 1634) | KRT18 (gene 3875) | [3] | [4] | [5] | [16]

O=S(=O)(O)C(F)(F)C(F)(F)OC(F)(F)C(F)(F)F
inactive: all assays above

Nc1ccc(N)c([N+](=O)[O-])c1
inactive: [1] | [2] | Decorin, DCN (gene 1634) | [3] | [4] | [5]

CCCCN(CCO)CCO
inactive: [6] | [7] | [8]

CCOC(=O)CCCCCCCCC(=O)OCC
inactive: [1] | [2] | Decorin, DCN (gene 1634) | [3] | [4] | [5]
